Assay results published in PubChem BioAssay AID798 (PCMD, 2007).
The campaign covered roughly 220,000 compounds. About 300 (0.14%) were called active. This excerpt belongs to a sample that is enriched for actives. Unmarked numbers belong to inactive results.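 Rule for the calls: active = inhibition of at least 40%; inactive = inhibition below 40%.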

Biological target: Coagulation factor XI (Homo sapiens) (UniProt P03951)
Test: human FXIa protease inhibitors, primary screen, biochemical, 1536-well (AID 798);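 note: fluorescence of freed AMC excited at 355 nm; 0% = enzyme without compound and 100% = no enzyme blank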
Settings: purified FXIa, Boc-Glu-Ala-Arg-AMC fluorogenic substrate; at 5 µM; stronger effect = higher value

Sequence of Coagulation factor XI (Homo sapiens) (P03951 19-387 limits assumed): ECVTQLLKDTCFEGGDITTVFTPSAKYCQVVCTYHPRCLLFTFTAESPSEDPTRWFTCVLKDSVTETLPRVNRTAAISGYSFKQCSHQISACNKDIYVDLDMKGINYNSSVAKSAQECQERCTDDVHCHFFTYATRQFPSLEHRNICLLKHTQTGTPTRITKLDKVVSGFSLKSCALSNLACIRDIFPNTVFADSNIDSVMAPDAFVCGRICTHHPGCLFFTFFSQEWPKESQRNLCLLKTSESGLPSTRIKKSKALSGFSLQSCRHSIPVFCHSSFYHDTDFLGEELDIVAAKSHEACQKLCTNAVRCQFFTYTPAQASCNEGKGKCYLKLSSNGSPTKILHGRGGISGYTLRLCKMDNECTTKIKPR
Sequence of Coagulation factor XI (Homo sapiens) (P03951 388-625 limits assumed): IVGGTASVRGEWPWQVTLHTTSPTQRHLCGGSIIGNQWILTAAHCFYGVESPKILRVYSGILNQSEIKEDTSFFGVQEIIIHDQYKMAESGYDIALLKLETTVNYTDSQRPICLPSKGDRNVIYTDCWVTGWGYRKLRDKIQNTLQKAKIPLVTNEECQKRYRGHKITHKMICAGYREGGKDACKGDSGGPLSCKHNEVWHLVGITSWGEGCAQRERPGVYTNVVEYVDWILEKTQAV

SMILES	inhibition
CSc1ccc(C(=O)C2CCCN(Cc3ccn[nH]3)C2)cc1 (stereo not given)	2.72%
CCCCCn1c(=O)c(C(=O)NCc2ccccn2)c(O)c2ccccc21	4.5%
CC(C)c1ccc(-n2c(O)c(/C=N/N3CCOCC3)c(=O)[nH]c2=S)cc1	-2.81%
NCC(O)c1ccc(O)cc1 (stereo not given)	47.9% (active)
Cc1ccc(Cn2c(C)c3cnn(CC(=O)N4CCC5(CC4)OCCO5)c(=O)c3c2C)cc1	-2.43%
